# Results from the supplement of paper PMC8728848.
# The full list was thinned out, with the strongest signals kept by preference.
# Key:
# Experiment in all cases: glycan array binding signal (z-score within array); higher = stronger binding
# Settings in all cases: glycan notation: IUPAC condensed, linker removed
# [1] = biological target: Fuc(a1-2)Gal(b1-3)GalNAc(b1-4)[Neu5Ac(a2-3)]Gal(b1-4)Glc
# Outline: (§1)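 Arrays were curated from the Consortium for Functional Glycomics database, 3228 in total, and kept only where the protein sequence was available. Binding is expressed as a within-array Z-score. This score was averaged across arrays of the same protein sequence at different concentrations or buffers and across linkers, and negative values can be read as non-binding.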
# [2] = biological target: Fuc(a1-2)Gal(b1-4)[Fuc(a1-3)]GlcNAc(b1-3)GalNAc
# Outline: as §1
# [3] = biological target: Fuc(a1-2)[GalNAc(a1-3)]Gal(b1-4)[Fuc(a1-3)]GlcNAc(b1-3)GalNAc
# Outline: as §1
# [4] = biological target: Fuc(a1-3)[Gal(b1-4)]GlcNAc(b1-2)Man(a1-3)[Fuc(a1-3)[Gal(b1-4)]GlcNAc(b1-2)Man(a1-6)]Man(b1-4)GlcNAc(b1-4)GlcNAc
# Outline: as §1
# [5] = biological target: Fuc(a1-3)[Gal(b1-4)]GlcNAc(b1-2)Man(a1-3)[Fuc(a1-3)[Gal(b1-4)]GlcNAc(b1-2)Man(a1-6)]Man(b1-4)GlcNAc(b1-4)[Fuc(a1-6)]GlcNAc
# Outline: as §1
# [6] = biological target: Gal(a1-3)Gal(b1-3)GlcNAc
# Outline: as §1
# [7] = biological target: Gal(a1-4)Gal(b1-4)GlcNAc(b1-3)Gal(b1-4)Glc
# Outline: as §1
# [8] = biological target: Gal(b1-3)GlcNAc(b1-3)Gal(b1-4)GlcNAc(b1-6)[Gal(b1-3)GlcNAc(b1-3)]Gal(b1-4)Glc
# Outline: as §1
# [9] = biological target: Gal(b1-3)[Fuc(a1-4)]GlcNAc(b1-2)Man(a1-3)[Gal(b1-3)[Fuc(a1-4)]GlcNAc(b1-2)Man(a1-6)]Man(b1-4)GlcNAc(b1-4)[Fuc(a1-6)]GlcNAc
# Outline: as §1
# [10] = biological target: Gal(b1-4)GlcNAc(b1-2)Man(a1-3)Man(b1-4)GlcNAc(b1-4)GlcNAc
# Outline: as §1
# [11] = biological target: Gal(b1-4)GlcNAc(b1-2)Man(a1-3)[Gal(b1-4)GlcNAc(b1-2)Man(a1-6)]Man(b1-4)GlcNAc(b1-4)GlcNAc
# Outline: as §1
# [12] = biological target: Gal(b1-4)GlcNAc(b1-2)Man(a1-6)Man(b1-4)GlcNAc(b1-4)GlcNAc
# Outline: as §1
# [13] = biological target: Gal(b1-4)GlcNAc(b1-2)[Gal(b1-4)GlcNAc(b1-6)]Man(a1-6)[GlcNAc(b1-4)][Gal(b1-4)GlcNAc(b1-2)Man(a1-3)]Man(b1-4)GlcNAc(b1-4)GlcNAc
# Outline: as §1
# [14] = biological target: Gal3S(b1-4)GlcNAc6S
# Outline: as §1
# [15] = biological target: Gal3S6S(b1-4)GlcNAc
# Outline: as §1
# [16] = biological target: Gal6S(b1-3)GlcNAc
# Outline: as §1
# [17] = biological target: GalNAc(b1-3)GalNAc
# Outline: as §1
# [18] = biological target: Glc(a1-4)Glc(a1-4)Glc(a1-4)Glc
# Outline: as §1
# [19] = biological target: GlcNAc(a1-4)Gal(b1-4)GalNAc
# Outline: as §1
# [20] = biological target: GlcNAc(a1-4)Gal(b1-4)GlcNAc(b1-3)Gal(b1-4)GlcNAc
# Outline: as §1
# [21] = biological target: GlcNAc(b1-3)Gal(b1-3)GalNAc
# Outline: as §1
# [22] = biological target: GlcNAc(b1-3)Gal(b1-4)GlcNAc(b1-3)Gal(b1-4)GlcNAc
# Outline: as §1
# [23] = biological target: GlcNAc(b1-3)Man
# Outline: as §1
# [24] = biological target: Kdn(a2-3)Gal(b1-3)GlcNAc
# Outline: as §1
# [25] = biological target: Man(a1-2)Man(a1-3)[Man(a1-2)Man(a1-6)]Man(a1-6)[Man(a1-2)Man(a1-2)Man(a1-3)]Man(b1-4)GlcNAc(b1-4)GlcNAc
# Outline: as §1
# [26] = biological target: Neu5Ac(a2-3)Gal(b1-4)GlcNAc(b1-3)Gal
# Outline: as §1
# [27] = biological target: Neu5Ac(a2-3)Gal(b1-4)GlcNAc(b1-3)Gal(b1-4)[Fuc(a1-3)]GlcNAc
# Outline: as §1
# [28] = biological target: Neu5Ac(a2-3)Gal(b1-4)[Fuc(a1-3)]GlcNAc(b1-3)Gal(b1-4)GlcNAc
# Outline: as §1
# [29] = biological target: Neu5Ac(a2-3)Gal(b1-4)[Fuc(a1-3)]GlcNAc(b1-3)Gal(b1-4)[Fuc(a1-3)]GlcNAc(b1-3)Gal(b1-4)[Fuc(a1-3)]GlcNAc
# Outline: as §1
# [30] = biological target: Neu5Ac(a2-3)Gal(b1-4)[Fuc(a1-3)]GlcNAc(b1-3)GalNAc
# Outline: as §1
# [31] = biological target: Neu5Ac(a2-3)Gal(b1-4)[Fuc(a1-3)]GlcNAc(b1-6)[Gal(b1-3)]GalNAc
# Outline: as §1
# [32] = biological target: Neu5Ac(a2-3)Gal6S(b1-4)[Fuc(a1-3)]GlcNAc
# Outline: as §1
# [33] = biological target: Neu5Ac(a2-3)[GalNAc(b1-4)]Gal(b1-4)GlcNAc(b1-3)GalNAc
# Outline: as §1
# [34] = biological target: Neu5Ac(a2-6)Gal(b1-4)Glc
# Outline: as §1
# [35] = biological target: Neu5Ac(a2-6)Gal(b1-4)GlcNAc(b1-2)Man(a1-3)[GlcNAc(b1-2)Man(b1-4)GlcNAc(b1-2)Man(a1-6)]Man(b1-4)GlcNAc(b1-4)GlcNAc
# Outline: as §1
# [36] = biological target: Neu5Ac(a2-6)Gal(b1-4)GlcNAc(b1-2)Man(a1-6)Man(b1-4)GlcNAc(b1-4)GlcNAc
# Outline: as §1
# [37] = biological target: Neu5Ac(a2-6)GalNAc
# Outline: as §1
# [38] = biological target: Neu5Ac(a2-6)GlcNAc(b1-4)GlcNAc(b1-4)GlcNAc
# Outline: as §1
# [39] = biological target: Neu5Gc(a2-3)Gal(b1-3)GlcNAc
# Outline: as §1
binder,measurement,setting,value
"Layilin (Mus musculus), Q8C351 (protein) MQPGAALQAMLLAVLLAKPRDSKGRLLSASDLDPRGGQLVCRGGTRRPCYKVIYFHDAFQRLNFEEAKETCMEDGGQLVSIETEDEQRLIEKFIENLLASDGDFWIGLKRLEEKQSNNTACQDLYAWTDGSTSQFRNWYVDEPSCGSEVCVVMYHQPSAPPGIGGSYMFQWNDDRCNMKNNFICKYHDDKPSTTPSIWPGGEATEPATPLLPEETQKEDTKETFKERREAALNLAYILIPSIPLFLLLVVTSAVCWVWICRRKREQTDPSTKEQHTIWPTPRQENSPNLDVYNVIRKQSEADLAEPRPDLKNISFRVCSGEAMPDDMSCDYENIAVNPSESGFVTLASMESGFVTNDIYEFSPDRMGRSKESGWVENEIYY",glycan array binding signal (z-score),[1],-0.101
same,glycan array binding signal (z-score),[2],4.74
same,glycan array binding signal (z-score),[3],2.16
same,glycan array binding signal (z-score),[4],-0.753
same,glycan array binding signal (z-score),[5],1.43
same,glycan array binding signal (z-score),[6],-0.17
same,glycan array binding signal (z-score),[7],3.88
same,glycan array binding signal (z-score),[8],-0.423
same,glycan array binding signal (z-score),[9],7.71
same,glycan array binding signal (z-score),[10],-0.41
same,glycan array binding signal (z-score),[11],-0.504
same,glycan array binding signal (z-score),[12],-0.753
same,glycan array binding signal (z-score),[13],-0.619
same,glycan array binding signal (z-score),[14],-0.103
same,glycan array binding signal (z-score),[15],-0.561
same,glycan array binding signal (z-score),[16],-0.243
same,glycan array binding signal (z-score),[17],-0.932
same,glycan array binding signal (z-score),[18],-0.492
same,glycan array binding signal (z-score),[19],-1.4
same,glycan array binding signal (z-score),[20],5.27
same,glycan array binding signal (z-score),[21],3.53
same,glycan array binding signal (z-score),[22],3.11
same,glycan array binding signal (z-score),[23],0.015
same,glycan array binding signal (z-score),[24],-0.719
same,glycan array binding signal (z-score),[25],0.181
same,glycan array binding signal (z-score),[26],0.955
same,glycan array binding signal (z-score),[27],0.119
same,glycan array binding signal (z-score),[28],-0.212
same,glycan array binding signal (z-score),[29],2.92
same,glycan array binding signal (z-score),[30],1.82
same,glycan array binding signal (z-score),[31],4.15
same,glycan array binding signal (z-score),[32],-0.666
same,glycan array binding signal (z-score),[33],0.49
same,glycan array binding signal (z-score),[34],0.086
same,glycan array binding signal (z-score),[35],1.47
same,glycan array binding signal (z-score),[36],-0.392
same,glycan array binding signal (z-score),[37],-0.757
same,glycan array binding signal (z-score),[38],0.077
same,glycan array binding signal (z-score),[39],0.013
